The list is not random: actives were taken first. Their share in the collection is about 8%.
RORgamma inh – ROR gamma (mouse) transcription inhibition; P51450; Drosophila S2 Gal4-RORgamma UAS-luciferase reporter, 20 h; Potency, µM (top dose mostly 53.6 µM), for the others: at the top dose activity change, negative = inhibition, hits mostly inhibitors; actives 5.4% (n = 310,000); AID 2551; note: potency is the fitted concentration of half-maximal effect; nearly all actives have a fitted effect of over 60% in size
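Luminescence from a UAS-regulated Photinus luciferase reporter in stably transfected Drosophila Schneider cells is measured; decreased signal marks ROR gamma inhibition. Fusion expression is induced by 700 uM copper sulfate for 20 hr.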
ELG1 repair inh – inhibitors of ELG1-dependent DNA repair in HEK293T cells | HEK293T ELG1-luciferase reporter, luminescence, 16 h; DNA damage induced by 5-fluorouridine | Potency, µM (top dose mostly 46.1 µM), without a hit: top-dose activity change, negative = inhibition, actives largely listed as inhibitors | actives 2.3% (n = 330,000) | AID 504467; note: potency is the fitted concentration of half-maximal effect; nearly all actives have a fitted effect of over 55% in size
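5-Fluorouridine DNA damage + compound/DMSO, 2,000 cells/well, 16 h, 37 °C/5% CO2. ONE-Glo, 30 min RT, luminescence. Readout = decrease in reporter signal.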
FBPA coupling cs – coupling enzyme interference in Giardia aldolase counter-screen. actives 0.67% (n = 290,000). activity change, negative = inhibition, % at 58.2 µM, hits read low. AID 2472. coupling enzyme system counterscreen, AmpLite Red fluorescence; in the data active = activity change below about -30%
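Activity here indicates interference with the coupling reaction, not aldolase inhibition. Compounds at 57.5 uM final met coupling enzymes for 10 min at RT; substrate and AmpLite Red detection followed, with a 525/598 nm fluorescence read after 20 min.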
Gal4-VP16 FLuc – counter-screen for ROR gamma inhibitors: Gal4-VP16 reporter. Potency, µM (series often up to 53.6 µM), inactives show top-dose activity, negative = inhibition, hits mostly inhibitors. Drosophila S2 Gal4-VP16 UAS-luciferase, luminescence, 20 h. actives 3.5% (n = 310,000);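 note: Gal4-VP16 expression switched on by copper sulfate through the metallothionein promoter; potency is the fitted concentration of half-maximal effect; nearly all actives have a fitted effect of over 50% in size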
TSHR antagonist – blocks TSH signaling through the human TSH receptor; activity change, negative = inhibition, % at 11.5 µM; P16473; TSHR-expressing cells, TSH-stimulated cAMP HTRF, 2 h; active compounds read low; actives 0.2% (n = 330,000);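 active = activity change below a set negative limit, meaning inhibition stronger than a set level, cut at about -70% in these data; inconclusive = activity change between two set negative limits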
Target sequence (P16473 whole entry, looked up): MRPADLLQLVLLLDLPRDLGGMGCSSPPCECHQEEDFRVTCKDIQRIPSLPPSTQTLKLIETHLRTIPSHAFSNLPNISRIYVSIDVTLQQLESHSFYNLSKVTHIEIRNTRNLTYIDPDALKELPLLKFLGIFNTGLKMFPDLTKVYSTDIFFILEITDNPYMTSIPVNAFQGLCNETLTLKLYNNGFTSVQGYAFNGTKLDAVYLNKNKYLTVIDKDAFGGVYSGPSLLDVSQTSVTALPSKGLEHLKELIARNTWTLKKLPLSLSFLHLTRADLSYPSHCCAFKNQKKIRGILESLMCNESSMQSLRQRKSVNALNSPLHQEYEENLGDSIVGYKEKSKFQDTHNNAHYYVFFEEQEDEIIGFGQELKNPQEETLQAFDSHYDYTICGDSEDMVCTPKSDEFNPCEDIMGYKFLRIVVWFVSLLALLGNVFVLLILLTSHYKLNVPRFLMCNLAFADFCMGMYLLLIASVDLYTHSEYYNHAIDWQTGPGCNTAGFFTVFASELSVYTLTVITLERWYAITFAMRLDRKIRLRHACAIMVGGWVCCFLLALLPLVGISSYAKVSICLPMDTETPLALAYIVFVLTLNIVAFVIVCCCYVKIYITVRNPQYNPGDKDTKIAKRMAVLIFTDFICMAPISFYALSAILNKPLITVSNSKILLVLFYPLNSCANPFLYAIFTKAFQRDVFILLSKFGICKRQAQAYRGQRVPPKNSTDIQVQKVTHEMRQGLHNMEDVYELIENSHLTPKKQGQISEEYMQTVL
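Inhibition of cAMP made by TSHR-expressing cells under TSH stimulation (4nM final, EC80; 2 h, 37 deg C) is quantified with a one-step lysis HTRF kit, anti-cAMP cryptate versus cAMP-d2.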
Starred values were filed as active, the others as inactive; ? = inconclusive; . = not tested or not shown; ! = a repeat was not active; [ ] = another dose, or the depositor's remark. Unless noted, calls come from the whole dose curve; as a rule, active = well fitted curve in the direction sought with a large enough effect; inconclusive = small, poorly fitted or top-dose-only effect, or another doubt; inactive = no such curve, though single readings can be large; an effect the other way counts as inactive or inconclusive. % is set by controls: 0 for no effect and ±100 for the full control effect.

SMILES	RORgamma inh	ELG1 repair inh	FBPA coupling cs	Gal4-VP16 FLuc	TSHR antagonist
NC(N)=NS(=O)(=O)c1ccc(NC(=S)NC(=O)/C=C/c2ccc(F)cc2)cc1	-24%	15%	1	10%	-7
Nc1c(C(=O)NC2CCCCC2)c2nc3ccccc3nc2n1/N=C/c1ccco1	13µM*	0%	-1	?	-1
Cc1cccc(C)c1NC(=O)CN(C)CC(=O)Nc1ccccc1Oc1ccccc1	7%	12µM*	0	11%	5
S=C(N/N=C/c1ccc(Cl)cc1)N1CCOCC1	0.35µM*	?	-16	1.8µM*	1
O=C(Nc1nc2c(F)cc(F)cc2s1)c1ccc2c(c1)OCCO2	.	.	.	.	-13
CCCC(=O)OCC(=O)NCc1ccc(Cl)cc1	-19%	-8%	0	7%	4
CSc1nc2nc3c(cc2c(=O)n1-c1ccccc1)COC(C)(C)C3	3%	-3%	-10	2%	-5
CNC(=S)N/N=C/C1=CCC2CC1C2(C)C (stereo unspecified)	1.3µM*	4%	-1	2.5µM*	9
O=C(CNC(=O)Cc1ccccc1)NCc1cccc(C(F)(F)F)c1	7%	12%	0	-10%	11
O=C(Oc1ccccc1)c1cccc2cccnc12	2.5µM*	?	0	4µM*	1
CCOC(=O)c1cnc(-n2nc(C)cc2C)nc1NNc1nc(-c2ccccc2)cc(-c2ccccc2)n1	0.79µM*	5.2µM*	0	0.71µM*	1
COc1ccc(C(C)n2c(C)c3c(C)nnc(C)c3c2C)cc1 (stereo unspecified)	-25%	-17%	-18	0%	26
CSCC[C@H](NC(=O)OC(C)(C)C)c1nnc(SCC=C(C)C)o1	11µM*	-15%	-4	-20%	-12
COc1ccc2c(-c3ccccc3)cc(=O)[nH]c2c1	22%	15%	-1	17%	-1
O=C(CCN1CCN(Cc2ccccc2)CC1)Nc1cccc(Br)c1	0%	-12%	0	2%	5
CC(C)(C)c1n[nH]c(=S)n(/N=C/c2cccs2)c1=O	10µM*	?	2	16µM*	-1
O=c1c(-c2ccc(O)cc2)coc2cc(O[C@@H]3O[C@H](CO)[C@@H](O)[C@H](O)[C@H]3O)cc(O)c12	13%	.	2	4%	.
CC(=O)Nc1ccc(S(=O)(=O)N2CCC(c3nc4ccc(C)cc4[nH]3)CC2)cc1	-3%	?	2	-3%	2
O=C(CSc1ccccn1)N/N=C/C=C/c1ccccc1	?	?	-5	16µM*	3
N#C/C(=N\Nc1ccc(S(=O)(=O)N2CCc3ccccc32)cc1)C(N)=S	11µM*	6.5µM*	8	?	?
Cc1ccc(NC(=O)CSc2nc3ccc(Nc4nc(N5CCOCC5)nc(N5CCOCC5)n4)cc3s2)cc1	?	?	.	1%	43
CCOc1ccccc1NC(=O)Nc1ccc(Cl)cc1	?	19%	-13	?	-38
CCCCc1ccc(NC(=O)COc2ccc(C(=O)Nc3ccccc3OCC)cc2)cc1	?	26%	0	10µM*	0
C/C(CC(=O)Nc1ccc([N+](=O)[O-])cc1)=N\NC(=O)c1ccccc1O	11µM*	-1%	3	16µM*	-9
Cc1ccc(Nc2c([N+](=O)[O-])ccc3c2=NC2(CCCCC2)N=3)cc1	7.9µM*	10%	-19	-16%	-9
SMILES	RORgamma inh	ELG1 repair inh	FBPA coupling cs	Gal4-VP16 FLuc	TSHR antagonist
C/C(=N\NC(=O)c1cccc(F)c1)c1ccc(Br)s1	0.79µM*	-20%	2	1.3µM*	-5
Cc1cc(Nc2ccc(Br)cc2F)n2nc(C)nc2n1	3.2µM*	8%	4	7.9µM*	7
COC(=O)[C@]1(Cc2ccccc2)N[C@H](CN(C)S(=O)(=O)c2ccc(-c3ccccc3)cc2)[C@@H]2C(=O)N(Cc3ccccc3)C(=O)[C@@H]21	.	9%	.	.	-2
COc1ccc(C2CC(c3ccccc3)=NN2c2ccc(/C=N/NC(=O)c3ccncc3)cc2)cc1 (stereo unspecified)	3.2µM*	?	0	7.1µM*	13
NCCCC[C@H](N)C(=O)N[C@@H](CCCN=C(N)N)C(=O)N1CCC[C@H]1C(=O)N1CCC[C@H]1C(=O)NCC(=O)N[C@@H](Cc1ccccc1)C(=O)N[C@@H](CO)C(=O)N1CCC[C@H]1C(=O)N[C@@H](Cc1ccccc1)C(=O)O	-8%	.	-2	6%	.
Cc1cccc(NC(=S)NC2CCCC2)n1	0.35µM*	?	-6	2.8µM*	-9
O=[N+]([O-])c1ccc(COc2ccc(-c3[nH]ncc3-c3ccc(Cl)cc3)c(O)c2)cc1	43%	?	-2	-10%	-29
CCOc1ccc(S(=O)(=O)N(CC)CC)cc1NS(=O)(=O)c1ccc(F)c(F)c1F	40%	-6%	12	-13%	6
Cc1cccc(N(CC(=O)NCc2ccc(F)cc2)C(=O)c2ccco2)c1	-8%	4%	3	-2%	12
N#CC1=C(SCC(=O)NC23CC4CC(CC(C4)C2)C3)NC(=O)C(C#N)C12CCCCC2 (stereo unspecified)	?	13µM*	2	16µM*	-29
COCCn1c(=S)[nH]c2ccc(N(C)C)cc2c1=O	16µM*	-1%	-23	?	26
O=C(NCCOc1ccc(F)cc1)C1CCC(=O)N(CC2CCCCC2)C1 (stereo unspecified)	-18%	-5%	0	1%	10
O=C(COS(=O)c1ccccc1)Nc1cc(Cl)ccc1N1CCOCC1 (stereo unspecified)	-1%	?	-3	11%[10 µM]	12
COc1ccc(-c2cn(Cc3ccc4ccccc4c3)nn2)cc1	-18%	?	-3	-1%	-6
Cc1ccc(C(=O)N(C)Cc2ccc(N3CCOCC3)cc2)cc1S(=O)(=O)NCc1ccccc1	.	21µM*	.	.	-3
COc1ccc(NC(=O)/C(Cl)=C(/Cl)S(=O)(=O)Cc2ccccc2)cn1	?	18µM*	0	3.2µM*	?
O=C(Nc1cccc(F)c1)N1CC[C@@]2(CCCN(C(=O)c3ccncc3)C2)C1	0%	.	2	0%	.
COc1ccc(OCCN2CCN(C(=O)c3ccc(OC(F)F)c(OC)c3)CC2)cc1	10%	-26%	-4	12%	-16
CC(=O)Nc1ccccc1NC(=O)c1ccc(C)cc1C	12%	-3%	3	-9%	1
COc1ccc(-c2nnn(CC(=O)N3CCN(c4ccccc4OC)CC3)n2)cc1	?	23µM*	2	17%	14
C[C@H]1CC2C3CCC4=CC(=O)C=C[C@]4(C)[C@@]3(Cl)[C@@H](O)C[C@]2(C)[C@@]1(O)C(=O)CO (stereo partly specified)	.	.	.	.	-4
COC(=O)CCCC1=CC2=CC(=O)C(C)(OC(=O)c3cccs3)C(=O)C2=CN1C1CCCCC1 (stereo unspecified)	2%	12%	-41*!	-5%	7
